Measurements published in PubChem BioAssay AID1159580 (chemical genetic matrix, 2015).
“And” between values parts separate entries of the source, which are not always exact repeats. Equal entries are not always repeated. Out of some 5,500 compounds screened, about 2,000 (36%) were called active. Not shown: some 18% with an inconclusive outcome. No stated cut-off is given here; in the data, active means normalized growth mostly below about 0.91 (no sharp cut-off); inconclusive means no clear call, values can overlap the other calls; inactive means mostly above about 0.92. Some of the results follow.

Test: chemical genetic growth profiling, strain panel (AID 1159580);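 further: tested at 20 µM; growth read once vehicle control cultures reached saturation at 30 °C; 1 = growth at the plate median or of vehicle wells; lower values mean less growth of the strain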
Conditions: S. cerevisiae deletion strains, growth OD

Measured: normalized growth

COC(=O)[C@H]1[C@H]2C[C@@H]3c4[nH]c5cc(OC)ccc5c4CCN3C[C@H]2C[C@@H](OC(=O)c2cc(OC)c(OC)c(OC)c2)[C@@H]1OC
inactive: locus YAL013W, strain DEP1, hits give low values 0.994 | locus YAL021C, strain ccr4, hits give low values 0.965 | locus YAL026C, strain drs2, hits give low values 0.974 | locus YAL030W, strain snc1, hits give low values 0.981 | locus YBL061C, strain skt5, hits give low values 1 | locus YBR009C, strain hhf1, hits give low values 1.01 | locus YBR021W, strain FUR4, hits give low values 0.981 | locus YBR023C, strain chs3, hits give low values 0.979 | locus YBR171W, strain sec66, hits give low values 1 | locus YBR229C, strain ROT2, hits give low values 0.991 | locus YBR231C, strain swc5, hits give low values 0.987 | locus YBR279W, strain paf1, hits give low values 0.965 | locus YCL011C, strain gbp2, hits give low values 0.97 | locus YCL016C, strain dcc1, hits give low values 0.94 | locus YCL029C, strain bik1, hits give low values 1.03 | locus YCL069W, strain vba3, hits give low values 1.01 | locus YCR088W, strain abp1, hits give low values 0.999 | locus YDL005C, strain med2, hits give low values 0.98 | locus YDL035C, strain GPR1, hits give low values 0.979 | locus YDL040C, strain nat1, hits give low values 0.992 | locus YDL074C, strain BRE1, hits give low values 0.952 | locus YDL101C, strain DUN1, hits give low values 1.01 | locus YDL134C, strain PPH21, hits give low values 1 | locus YDL185W, strain tfp1, hits give low values 1.02 | locus YDL192W, strain arf1, hits give low values 1.03 | locus YDR001C, strain nth1, hits give low values 0.984 | locus YDR069C, strain doa4, hits give low values 0.963 | locus YDR101C, strain arx1, hits give low values 1 | locus YDR137W, strain rgp1, hits give low values 1.04 | locus YDR150W, strain NUM1, hits give low values 1 | locus YDR159W, strain sac3, hits give low values 0.968 | locus YDR162C, strain NBP2, hits give low values 0.991 | locus YDR195W, strain ref2 0.972 | locus YDR297W, strain sur2, hits give low values 0.984 | locus YDR318W, strain mcm21, hits give low values 1.01 | locus YDR334W, strain swr1, hits give low values 0.972 | locus YDR335W, strain msn5, hits give low values 0.993 | locus YDR388W, hits give low values 1.01 | locus YDR392W, strain spt3, hits give low values 0.784 | locus YDR502C, strain sam2, hits give low values 0.996 | locus YEL003W, strain gim4, hits give low values 0.977 | locus YEL037C, strain rad23, hits give low values 1 | locus YEL061C, strain CIN8 (second series), hits give low values 0.987 | locus YEL061C, strain CIN8, hits give low values 0.999 | locus YER015W, strain faa2, hits give low values 0.97 | locus YER016W, strain bim1, hits give low values 1 | locus YER110C, hits give low values 1.02 | locus YER111C, strain swi4, hits give low values 0.996 | locus YER155C, strain BEM2 (second series), hits give low values 0.931 | locus YER155C, strain BEM2, hits give low values 1.02 | locus YER167W, strain BCK2, hits give low values 0.987 | locus YFR010W, strain ubp6, hits give low values 1.01 | locus YGL078C, strain dbp3, hits give low values 1 | locus YGL086W, strain mad1, hits give low values 0.998 | locus YGL167C, strain pmr1, hits give low values 0.991 | locus YGL173C, strain kem1, hits give low values 0.983 | locus YGL227W, strain vid30, hits give low values 0.979 | locus YGL240W, strain doc1, hits give low values 0.957 | locus YGL248W, strain PDE1, hits give low values 1 | locus YGL253W, strain hxk2, hits give low values 1.01 | locus YGR078C, strain PAC10, hits give low values 0.975 | locus YGR135W, strain pre9, hits give low values 1.03 | locus YGR229C, strain SMI1, hits give low values 0.964 | locus YGR252W, strain gcn5, hits give low values 0.929 | locus YHR013C, strain ard1, hits give low values 0.92 | locus YHR027C, strain rpn1, hits give low values 0.953 | locus YHR030C, strain SLT2, hits give low values 1 and 0.982 | locus YHR079C, strain IRE1 (second series), hits give low values 1.01 | locus YHR079C, strain IRE1, hits give low values 0.978 | locus YHR094C, strain hxt1, hits give low values 1.02 | locus YHR129C, strain ARP1, hits give low values 1.01 | locus YHR142W, strain chs7, hits give low values 0.986 | locus YHR200W, strain rpn10, hits give low values 0.998 | locus YIL066C, strain RNR3, hits give low values 0.986 | locus YIL073C, strain SPO22, hits give low values 1.06 | locus YIL125W, strain kgd1, hits give low values 1 | locus YIR030C, strain dcg1, hits give low values 1.01 | locus YJL092W, strain hpr5, hits give low values 0.976 | locus YJL095W, strain BCK1 (second series), hits give low values 0.965 | locus YJL095W, strain BCK1, hits give low values 0.996 and 0.977 | locus YJL115W, strain asf1, hits give low values 0.966 | locus YJL129C, strain trk1, hits give low values 0.971 | locus YJL134W, strain LCB3, hits give low values 0.999 | locus YJL154C, strain vps35, hits give low values 0.986 | locus YJL164C, strain tpk1, hits give low values 0.988 | locus YJL166W, strain qcr8, hits give low values 0.981 | locus YJL168C, strain set2, hits give low values 1.01 | locus YJL187C, strain SWE1 (second series), hits give low values 0.999 | locus YJR043C, strain POL32, hits give low values 0.967 | locus YJR066W, strain TOR1, hits give low values 0.949 | locus YJR075W, strain HOC1, hits give low values 0.983
